{
  "source": "PubChem BioAssay (EPA / NIEHS)",
  "key": {"[1]": {"tested_on": "zebrafish Estrogen Receptor (ER2b), gene 317733", "assay": "ATG_zfER2b_XSP2: Attagene TRANS-FACTORIAL Multi-Species (XSP2) HepG2 Assay for zebrafish Estrogen Receptor (ER2b) (AID 2283823);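 further: fitted upward as reporter gain over DMSO so potency reflects activation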", "outline": "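Read-out: fluorescent reporter mRNA, measured by RT-PCR then capillary electrophoresis after HpaI digestion. HepG2 cells carried transiently transfected multi-reporter TRANS constructs (NR-Gal4 chimeras); 24 h chemical exposure; activity scored upward versus DMSO control.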"}, "[2]": {"target": "Estrogen receptor (Homo sapiens) (UniProt P03372)", "sequence (P03372 whole entry, looked up, the tested form may be a part)": "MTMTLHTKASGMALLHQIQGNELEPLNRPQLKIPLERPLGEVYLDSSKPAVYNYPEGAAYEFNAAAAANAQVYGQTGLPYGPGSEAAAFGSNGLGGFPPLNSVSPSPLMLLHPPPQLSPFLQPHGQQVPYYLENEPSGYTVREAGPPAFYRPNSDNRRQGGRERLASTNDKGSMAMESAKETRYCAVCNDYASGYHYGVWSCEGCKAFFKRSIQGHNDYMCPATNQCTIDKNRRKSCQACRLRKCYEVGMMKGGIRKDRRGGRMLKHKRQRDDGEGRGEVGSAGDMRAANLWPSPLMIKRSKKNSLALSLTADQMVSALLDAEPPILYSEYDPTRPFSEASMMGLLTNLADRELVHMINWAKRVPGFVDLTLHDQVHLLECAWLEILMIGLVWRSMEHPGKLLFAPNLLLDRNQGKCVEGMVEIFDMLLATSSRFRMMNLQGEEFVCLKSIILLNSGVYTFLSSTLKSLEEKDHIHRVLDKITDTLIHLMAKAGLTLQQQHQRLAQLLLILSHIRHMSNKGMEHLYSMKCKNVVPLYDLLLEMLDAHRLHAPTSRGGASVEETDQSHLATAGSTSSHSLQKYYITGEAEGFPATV", "assay": "ATG_hERa_XSP2: Attagene TRANS-FACTORIAL Multi-Species (XSP2) HepG2 Assay for human Estrogen Receptor (ERa) (AID 2283827)", "outline": "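HepG2 cells transiently transfected with multiplexed GAL4-UAS reporters driven by chimeric receptor-Gal4 proteins, dosed 24 h with 3 nM 6-alpha-fluorotestosterone and 1.5 nM norgestrel present. Reporter mRNA by RT-PCR and capillary electrophoresis; gain-of-signal fit versus DMSO.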"}, "[3]": {"tested_on": "frog Estrogen Receptor (ER2), gene 100174814", "assay": "ATG_frER2_XSP2: Attagene TRANS-FACTORIAL Multi-Species (XSP2) HepG2 Assay for frog Estrogen Receptor (ER2) (AID 2283828)", "outline": "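Human liver HepG2, transient MRTU transfection (TRANS format, exogenous NR–Gal4). 24 h cpd exposure. Total RNA → RT → PCR → FAM label → HpaI cut → CE. Positive direction vs DMSO.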"}, "[4]": {"target": "Peroxisome proliferator-activated receptor gamma (Homo sapiens) (UniProt P37231)", "sequence (P37231 whole entry, looked up, the tested form may be a part)": "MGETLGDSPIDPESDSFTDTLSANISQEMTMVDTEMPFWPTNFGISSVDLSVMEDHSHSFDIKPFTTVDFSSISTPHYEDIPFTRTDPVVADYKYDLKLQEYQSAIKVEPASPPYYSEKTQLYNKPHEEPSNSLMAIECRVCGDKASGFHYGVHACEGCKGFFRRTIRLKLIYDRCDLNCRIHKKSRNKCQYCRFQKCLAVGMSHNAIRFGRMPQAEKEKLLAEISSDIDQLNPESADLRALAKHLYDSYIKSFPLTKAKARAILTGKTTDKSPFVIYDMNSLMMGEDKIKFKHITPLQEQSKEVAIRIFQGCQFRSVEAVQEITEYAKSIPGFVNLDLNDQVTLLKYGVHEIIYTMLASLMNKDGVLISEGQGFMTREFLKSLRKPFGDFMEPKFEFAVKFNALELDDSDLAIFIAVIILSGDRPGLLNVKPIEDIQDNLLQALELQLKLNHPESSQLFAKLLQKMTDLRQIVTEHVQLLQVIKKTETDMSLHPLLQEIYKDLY", "assay": "ATG_hPPARg_XSP2: Attagene TRANS-FACTORIAL Multi-Species (XSP2) HepG2 Assay for human Peroxisome Proliferator-activated Receptor gamma (PPARg) (AID 2283829);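 further: actives raise reporter mRNA above DMSO so AC50 reflects PPARg activation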", "outline": "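HepG2 cells transiently transfected with multiplexed GAL4-UAS reporter units for chimeric NR-Gal4 receptors, dosed 24 h. Reporter mRNA quantified by RT-PCR, 6-FAM labeling, HpaI digestion and capillary electrophoresis; gain-of-signal fitted against DMSO baseline.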"}, "[5]": {"target": "mouse Peroxisome Proliferator-activated Receptor gamma (PPARg), Pparg (gene 19016) (UniProt P37238)", "sequence (P37238 whole entry, looked up, the tested form may be a part)": "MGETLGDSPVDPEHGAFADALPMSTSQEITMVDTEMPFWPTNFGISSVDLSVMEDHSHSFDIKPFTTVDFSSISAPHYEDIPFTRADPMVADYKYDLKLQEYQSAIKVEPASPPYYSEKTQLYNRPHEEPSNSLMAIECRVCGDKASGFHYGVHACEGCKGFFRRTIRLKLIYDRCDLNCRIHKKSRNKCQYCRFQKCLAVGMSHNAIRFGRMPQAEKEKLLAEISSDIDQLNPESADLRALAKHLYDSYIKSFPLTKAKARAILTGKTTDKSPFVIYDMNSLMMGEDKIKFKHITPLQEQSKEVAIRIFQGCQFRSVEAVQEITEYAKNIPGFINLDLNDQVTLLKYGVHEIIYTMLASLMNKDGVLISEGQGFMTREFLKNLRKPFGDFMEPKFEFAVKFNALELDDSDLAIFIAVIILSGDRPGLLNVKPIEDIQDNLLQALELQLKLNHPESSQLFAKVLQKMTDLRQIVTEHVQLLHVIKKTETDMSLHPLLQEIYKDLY", "assay": "ATG_mPPARg_XSP2: Attagene TRANS-FACTORIAL Multi-Species (XSP2) HepG2 Assay for mouse Peroxisome Proliferator-activated Receptor gamma (PPARg) (AID 2283830);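 further: hits are gains in reporter mRNA above DMSO so AC50 marks activation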", "outline": "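HepG2 cells transiently transfected with GAL4-UAS reporter units for chimeric NR-Gal4 proteins including mouse PPARg, exposed 24 h; medium contained 3 nM 6-alpha-fluorotestosterone and 1.5 nM norgestrel. Reporter mRNA quantified by RT-PCR, HpaI digestion and capillary electrophoresis, vs DMSO.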"}, "[6]": {"target": "Nuclear receptor subfamily 1 group I member 2 (Mus musculus) (UniProt O54915)", "sequence (O54915 whole entry, looked up, the tested form may be a part)": "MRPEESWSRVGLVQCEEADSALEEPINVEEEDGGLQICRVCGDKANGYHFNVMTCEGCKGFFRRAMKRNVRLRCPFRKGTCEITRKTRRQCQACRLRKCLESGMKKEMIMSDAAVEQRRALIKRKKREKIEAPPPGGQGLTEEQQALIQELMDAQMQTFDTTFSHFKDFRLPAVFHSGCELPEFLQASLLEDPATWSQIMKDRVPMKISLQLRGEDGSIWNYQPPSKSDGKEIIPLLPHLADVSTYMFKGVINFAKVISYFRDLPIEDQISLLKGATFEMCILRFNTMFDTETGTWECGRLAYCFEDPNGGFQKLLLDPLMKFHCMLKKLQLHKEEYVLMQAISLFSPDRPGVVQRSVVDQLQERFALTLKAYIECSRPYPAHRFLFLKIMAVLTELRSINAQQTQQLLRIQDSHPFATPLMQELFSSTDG", "assay": "ATG_mPXR_XSP2: Attagene TRANS-FACTORIAL Multi-Species (XSP1) HepG2 Assay for mouse Pregnane X Receptor (PXR) (AID 2283831)", "outline": "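HepG2 cells transiently transfected with GAL4-UAS reporter units expressing chimeric NR-GAL4 proteins; reporter mRNA measured 24 h after dosing by RT-PCR with 6-FAM labelling and capillary electrophoresis, gain of signal relative to DMSO.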"}, "[7]": {"target": "zebrafish Thyroid Hormone Receptor alpha (TRa), thraa (gene 30670) (UniProt Q98867)", "sequence (Q98867 whole entry, looked up, the tested form may be a part)": "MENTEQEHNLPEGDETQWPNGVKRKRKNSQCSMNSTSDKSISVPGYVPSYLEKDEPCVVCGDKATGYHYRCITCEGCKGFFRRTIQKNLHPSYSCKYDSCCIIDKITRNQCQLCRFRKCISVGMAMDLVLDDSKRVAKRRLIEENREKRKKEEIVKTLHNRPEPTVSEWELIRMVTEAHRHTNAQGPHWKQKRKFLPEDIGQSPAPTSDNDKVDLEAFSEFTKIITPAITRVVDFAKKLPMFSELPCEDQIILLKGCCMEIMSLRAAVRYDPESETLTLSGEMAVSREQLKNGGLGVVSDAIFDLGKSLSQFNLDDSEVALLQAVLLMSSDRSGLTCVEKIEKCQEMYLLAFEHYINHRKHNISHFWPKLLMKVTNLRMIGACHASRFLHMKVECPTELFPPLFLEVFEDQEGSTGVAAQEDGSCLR", "assay": "ATG_zfTRa_XSP2: Attagene TRANS-FACTORIAL Multi-Species (XSP1) HepG2 Assay for zebrafish Thyroid Hormone Receptor alpha (TRa) (AID 2283832);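 further: actives raise zebrafish TRa-Gal4 reporter transcript above DMSO baseline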", "outline": "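Transient transfection of human HepG2 with GAL4-UAS reporter units, then 24 h chemical treatment. RNA isolated, reverse-transcribed, PCR-amplified, FAM-labelled, HpaI-digested and run on capillary electrophoresis. Gain-of-signal relative to DMSO.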"}, "[8]": {"assay": "ATG_M_32_XSP2: Attagene TRANS-FACTORIAL Multi-Species (XSP2) HepG2 Assay for M19 Transcription Factor (Internal Marker) (AID 2283826)", "outline": "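HepG2 cells transiently transfected with GAL4-UAS reporter transcription units, dosed with compound for 24 h in presence of 3 nM 6-alpha-fluorotestosterone and 1.5 nM norgestrel; reporter mRNA quantified by RT-PCR, FAM labelling, HpaI digestion and capillary electrophoresis.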"}, "[9]": {"tested_on": "frog Androgen Receptor (AR), gene 399456", "assay": "ATG_frAR_XSP2: Attagene TRANS-FACTORIAL Multi-Species (XSP2) HepG2 Assay for frog Androgen Receptor (AR) (AID 2283824);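 further: actives raise reporter signal above DMSO so AC50 reflects agonist-like induction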", "outline": "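HepG2 cells transiently transfected with GAL4-UAS reporter units and frog (Xenopus laevis) AR-Gal4 chimera; reporter mRNA measured 24 h after dosing by RT-PCR and capillary electrophoresis. Gain of signal fitted relative to DMSO baseline.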"}, "[10]": {"tested_on": "zebrafish Androgen Receptor (AR), gene 100005148", "assay": "ATG_zfAR_XSP2: Attagene TRANS-FACTORIAL Multi-Species (XSP2) HepG2 Assay for zebrafish Androgen Receptor (AR) (AID 2283825);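 further: hits raise reporter mRNA above DMSO so AC50 reflects agonist-type gain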", "outline": "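Zebrafish AR–GAL4 chimera transiently expressed with GAL4-UAS reporter in HepG2 cells, co-stimulated with 3 nM 6-alpha-fluorotestosterone and 1.5 nM norgestrel; 24 h dosing, reporter mRNA read by RT-PCR/capillary electrophoresis versus DMSO.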"}},
  "note": "Where “and” joins values, the source holds several entries; their conditions need not be identical. Identical values can stand only once. Inconclusive results are not listed. The source holds several records for some structures; these can differ, active in one and inactive in another. Calls of active or inactive are those of the source. How the source made its calls: active means hit-call score of the fitted dose curve at least 0.9, where 1 is the maximum; inconclusive means response in the unintended direction; inactive means score below 0.9.",
  "data": [
    {"compound": "CC(O)(CS(=O)(=O)c1ccc(F)cc1)C(=O)Nc1ccc(C#N)c(C(F)(F)F)c1", "note": "(stereo not given)", "values": [
      {"measurement": "AC50", "setting": "[1]", "result": "50.4 µM (active)"},
      {"measurement": "outcome", "setting": "[1]", "result": "inactive"},
      {"measurement": "outcome", "setting": "[2]", "result": "inactive"},
      {"measurement": "outcome", "setting": "[3]", "result": "inactive"},
      {"measurement": "outcome", "setting": "[4]", "result": "inactive"},
      {"measurement": "AC50", "setting": "[5]", "result": "46.2 µM (active)"},
      {"measurement": "outcome", "setting": "[5]", "result": "inactive"},
      {"measurement": "AC50", "setting": "[6]", "result": "4.25 µM (active)"},
      {"measurement": "outcome", "setting": "[7]", "result": "inactive"}
    ]},
    {"compound": "O=c1oc2ccccc2c(O)c1C(CC(O)c1ccc(-c2ccc(Br)cc2)cc1)c1ccccc1", "note": "(stereo not given)", "values": [
      {"measurement": "outcome", "setting": "[1]", "result": "inactive"},
      {"measurement": "outcome", "setting": "[8]", "result": "inactive"},
      {"measurement": "outcome", "setting": "[3]", "result": "inactive"},
      {"measurement": "AC50", "setting": "[4]", "result": "1.64 µM (active)"},
      {"measurement": "AC50", "setting": "[5]", "result": "2.5 µM (active)"},
      {"measurement": "AC50", "setting": "[6]", "result": "31.6 µM (active)"}
    ]},
    {"compound": "CCOP(=S)(OCC)O/N=C(\\C#N)c1ccccc1", "values": [
      {"measurement": "AC50", "setting": "[1]", "result": "19 µM (active) and 8.31 µM (active)"},
      {"measurement": "AC50", "setting": "[3]", "result": "16.1 µM (active) and 2.28 µM (active)"},
      {"measurement": "AC50", "setting": "[4]", "result": "27.4 µM (active) and 10.3 µM (active)"},
      {"measurement": "AC50", "setting": "[5]", "result": "22.4 µM (active) and 15.5 µM (active)"},
      {"measurement": "AC50", "setting": "[6]", "result": "4.3 µM (active) and 2.37 µM (active)"},
      {"measurement": "outcome", "setting": "[7]", "result": "inactive"}
    ]},
    {"compound": "Oc1cc(Cl)c(Cl)cc1Cl", "values": [
      {"measurement": "AC50", "setting": "[1]", "result": "68.6 µM (active) and 22.9 µM (active)"},
      {"measurement": "AC50", "setting": "[9]", "result": "5.4 µM (active) and 2.63 µM (active)"},
      {"measurement": "AC50", "setting": "[3]", "result": "24.5 µM (active) and 19.2 µM (active)"},
      {"measurement": "AC50", "setting": "[4]", "result": "60.1 µM (active) and 44.2 µM (active)"},
      {"measurement": "AC50", "setting": "[5]", "result": "65 µM (active) and 35 µM (active)"},
      {"measurement": "outcome", "setting": "[6]", "result": "inactive"},
      {"measurement": "outcome", "setting": "[7]", "result": "inactive"}
    ]},
    {"compound": "[Cl][Sn]([c]1ccccc1)([c]1ccccc1)[c]1ccccc1", "values": [
      {"measurement": "outcome", "setting": "[1]", "result": "inactive"},
      {"measurement": "outcome", "setting": "[10]", "result": "inactive"},
      {"measurement": "outcome", "setting": "[8]", "result": "inactive"},
      {"measurement": "outcome", "setting": "[2]", "result": "inactive"},
      {"measurement": "outcome", "setting": "[3]", "result": "inactive"},
      {"measurement": "AC50", "setting": "[4]", "result": "0.041 µM (active)"},
      {"measurement": "AC50", "setting": "[5]", "result": "0.184 µM (active)"},
      {"measurement": "AC50", "setting": "[7]", "result": "925 nM (active)"}
    ]},
    {"compound": "COCCl", "values": [
      {"measurement": "AC50", "setting": "[1]", "result": "65.6 µM (active)"},
      {"measurement": "outcome", "setting": "[1]", "result": "inactive"},
      {"measurement": "outcome", "setting": "[10]", "result": "inactive"},
      {"measurement": "AC50", "setting": "[3]", "result": "61.9 µM (active)"},
      {"measurement": "outcome", "setting": "[3]", "result": "inactive"},
      {"measurement": "outcome", "setting": "[4]", "result": "inactive"},
      {"measurement": "outcome", "setting": "[5]", "result": "inactive"},
      {"measurement": "AC50", "setting": "[6]", "result": "7.08 µM (active)"},
      {"measurement": "outcome", "setting": "[6]", "result": "inactive"}
    ]}
  ]
}
